What was measured:
Experiment in all cases: DAPPL (digital affinity profiling via proximity ligation, sequencing); 10 mM Tris-HCl pH 7.5, 50 mM NaCl, 1 mM DTT, 4% glycerol, room temperature, 30 min; GST-TFs on glutathione beads, 16-mer random dsDNA library, 0.1% formaldehyde crosslink after washing; high values mean tight binding
[1] = molecular target: T1, FLI1 (Homo sapiens, UniProt Q01543 1-452); settings: protein: recombinant; tags: N-terminal GST; dsDNA, one strand shown
T1 sequence: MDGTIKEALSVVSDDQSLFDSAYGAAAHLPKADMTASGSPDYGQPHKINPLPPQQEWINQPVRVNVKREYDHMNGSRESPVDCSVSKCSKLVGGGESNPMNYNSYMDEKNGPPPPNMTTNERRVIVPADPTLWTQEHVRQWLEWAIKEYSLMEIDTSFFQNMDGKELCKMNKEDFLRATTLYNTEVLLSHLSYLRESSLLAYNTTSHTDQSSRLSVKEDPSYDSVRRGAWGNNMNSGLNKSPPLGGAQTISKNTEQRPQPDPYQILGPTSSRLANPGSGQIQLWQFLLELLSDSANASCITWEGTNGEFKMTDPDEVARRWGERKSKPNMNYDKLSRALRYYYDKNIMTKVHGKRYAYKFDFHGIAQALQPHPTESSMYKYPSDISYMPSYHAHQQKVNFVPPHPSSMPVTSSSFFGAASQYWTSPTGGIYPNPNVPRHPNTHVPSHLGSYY
Method in brief: (§1)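 Binding signal is each hexamer's read frequency for a factor divided by its frequency in the tag-only sample. The factors were GST-fused human transcription factors from yeast, captured on glutathione beads, DNA-barcoded and pooled with that sample. Pools were incubated with 200 nmole of a random double-stranded 16-mer DNA library in Tris/NaCl/DTT/glycerol buffer at room temperature for 30 min, then washed, crosslinked with 0.1% formaldehyde, proximity-ligated with BsaI/T4 ligase (1 h, 37 °C), PCR-amplified and sequenced on an Illumina NextSeq500.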

[2] = molecular target: T2, ELK1 (Homo sapiens, UniProt P19419 1-428); settings: protein: recombinant; tags: N-terminal GST; dsDNA, one strand shown
T2 sequence: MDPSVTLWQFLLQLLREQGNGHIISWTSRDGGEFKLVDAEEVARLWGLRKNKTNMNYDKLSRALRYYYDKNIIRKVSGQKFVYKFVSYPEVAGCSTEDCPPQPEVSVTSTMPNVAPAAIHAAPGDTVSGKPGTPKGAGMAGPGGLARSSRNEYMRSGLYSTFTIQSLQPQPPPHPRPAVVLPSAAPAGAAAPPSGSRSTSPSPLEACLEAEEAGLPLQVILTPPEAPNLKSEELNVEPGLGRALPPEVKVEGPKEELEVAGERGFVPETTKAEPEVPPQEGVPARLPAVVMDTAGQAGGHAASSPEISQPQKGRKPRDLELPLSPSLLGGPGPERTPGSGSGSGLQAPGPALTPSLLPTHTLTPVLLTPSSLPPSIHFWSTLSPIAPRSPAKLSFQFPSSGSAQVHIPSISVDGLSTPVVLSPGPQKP
Method in brief: as §1

[3] = molecular target: T3, GABPA (Homo sapiens, UniProt Q06546 1-454); settings: protein: recombinant; tags: N-terminal GST; dsDNA, one strand shown
T3 sequence: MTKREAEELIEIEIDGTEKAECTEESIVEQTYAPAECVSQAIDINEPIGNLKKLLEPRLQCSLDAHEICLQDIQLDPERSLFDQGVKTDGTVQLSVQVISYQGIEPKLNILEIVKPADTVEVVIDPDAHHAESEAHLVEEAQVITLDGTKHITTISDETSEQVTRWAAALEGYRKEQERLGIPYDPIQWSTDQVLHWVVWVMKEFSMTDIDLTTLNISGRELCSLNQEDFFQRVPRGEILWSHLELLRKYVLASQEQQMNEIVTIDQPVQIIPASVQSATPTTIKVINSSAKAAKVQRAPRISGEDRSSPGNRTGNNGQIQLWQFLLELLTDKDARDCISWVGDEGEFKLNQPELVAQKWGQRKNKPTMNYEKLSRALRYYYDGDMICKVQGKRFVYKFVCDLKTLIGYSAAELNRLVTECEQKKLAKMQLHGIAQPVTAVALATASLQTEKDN
Method in brief: as §1

[4] = molecular target: T4, ERG (Homo sapiens, UniProt P11308 1-479); settings: protein: recombinant; tags: N-terminal GST; dsDNA, one strand shown
T4 sequence: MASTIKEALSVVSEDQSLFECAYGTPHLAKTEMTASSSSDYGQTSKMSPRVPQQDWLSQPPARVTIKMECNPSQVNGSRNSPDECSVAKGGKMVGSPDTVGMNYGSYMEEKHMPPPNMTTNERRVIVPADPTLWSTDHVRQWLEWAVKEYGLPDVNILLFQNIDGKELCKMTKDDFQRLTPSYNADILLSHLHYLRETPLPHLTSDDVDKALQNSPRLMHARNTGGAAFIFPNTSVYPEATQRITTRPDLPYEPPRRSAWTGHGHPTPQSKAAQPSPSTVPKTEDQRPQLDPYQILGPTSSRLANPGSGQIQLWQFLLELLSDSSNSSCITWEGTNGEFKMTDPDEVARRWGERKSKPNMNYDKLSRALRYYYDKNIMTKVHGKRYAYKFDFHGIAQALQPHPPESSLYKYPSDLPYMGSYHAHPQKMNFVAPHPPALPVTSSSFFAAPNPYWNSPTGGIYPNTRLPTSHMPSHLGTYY
Method in brief: as §1

[5] = molecular target: ELF1 (Homo sapiens, UniProt P32519 1-619); settings: protein: recombinant; tags: N-terminal GST; dsDNA, one strand shown
ELF1, sequence (P32519 whole entry): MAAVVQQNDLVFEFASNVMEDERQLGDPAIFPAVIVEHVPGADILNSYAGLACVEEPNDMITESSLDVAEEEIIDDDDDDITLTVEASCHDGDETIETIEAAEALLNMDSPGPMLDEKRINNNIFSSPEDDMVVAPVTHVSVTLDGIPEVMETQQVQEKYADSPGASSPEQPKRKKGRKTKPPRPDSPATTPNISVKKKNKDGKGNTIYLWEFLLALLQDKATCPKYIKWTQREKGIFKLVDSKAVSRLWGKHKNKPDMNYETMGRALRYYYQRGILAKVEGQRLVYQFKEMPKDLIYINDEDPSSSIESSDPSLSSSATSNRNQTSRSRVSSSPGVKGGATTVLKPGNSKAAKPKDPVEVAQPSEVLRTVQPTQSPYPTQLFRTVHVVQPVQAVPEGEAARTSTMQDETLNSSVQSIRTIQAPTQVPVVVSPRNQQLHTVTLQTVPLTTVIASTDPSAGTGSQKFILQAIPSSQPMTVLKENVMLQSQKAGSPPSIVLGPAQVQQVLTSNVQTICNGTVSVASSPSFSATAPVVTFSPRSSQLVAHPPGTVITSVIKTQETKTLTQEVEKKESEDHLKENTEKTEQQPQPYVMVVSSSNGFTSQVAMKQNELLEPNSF
Method in brief: as §1

[6] = molecular target: T5, EHF (Homo sapiens, UniProt Q9NZC4 1-300); settings: protein: recombinant; tags: N-terminal GST; dsDNA, one strand shown
T5 sequence: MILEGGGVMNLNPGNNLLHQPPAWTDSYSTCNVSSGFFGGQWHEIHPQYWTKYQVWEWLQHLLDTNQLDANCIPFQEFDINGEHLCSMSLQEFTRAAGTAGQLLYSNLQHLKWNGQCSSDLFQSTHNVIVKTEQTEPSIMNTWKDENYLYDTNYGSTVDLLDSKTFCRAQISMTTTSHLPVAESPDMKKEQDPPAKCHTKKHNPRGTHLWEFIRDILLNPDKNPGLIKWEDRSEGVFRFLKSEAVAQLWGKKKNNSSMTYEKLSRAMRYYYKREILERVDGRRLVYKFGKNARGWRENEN
Method in brief: as §1

[7] = molecular target: SPI1 (Homo sapiens, UniProt P17947 1-270); settings: protein: recombinant; tags: N-terminal GST; dsDNA, one strand shown
Method in brief: as §1

[8] = molecular target: SPIB (Homo sapiens, UniProt Q01892 1-262); settings: protein: recombinant; tags: N-terminal GST; dsDNA, one strand shown
SPIB, sequence (Q01892 whole entry): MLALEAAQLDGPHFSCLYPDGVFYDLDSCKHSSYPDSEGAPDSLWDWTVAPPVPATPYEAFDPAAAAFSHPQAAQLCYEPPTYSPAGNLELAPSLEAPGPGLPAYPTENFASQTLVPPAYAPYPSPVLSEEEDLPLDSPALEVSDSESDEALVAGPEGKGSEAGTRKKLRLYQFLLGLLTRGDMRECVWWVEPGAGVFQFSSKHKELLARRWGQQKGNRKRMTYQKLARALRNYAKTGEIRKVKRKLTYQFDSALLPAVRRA
Method in brief: as §1

[9] = molecular target: T6, ELK3 (Homo sapiens, UniProt P41970 1-407); settings: protein: recombinant; tags: N-terminal GST; dsDNA, one strand shown
T6 sequence: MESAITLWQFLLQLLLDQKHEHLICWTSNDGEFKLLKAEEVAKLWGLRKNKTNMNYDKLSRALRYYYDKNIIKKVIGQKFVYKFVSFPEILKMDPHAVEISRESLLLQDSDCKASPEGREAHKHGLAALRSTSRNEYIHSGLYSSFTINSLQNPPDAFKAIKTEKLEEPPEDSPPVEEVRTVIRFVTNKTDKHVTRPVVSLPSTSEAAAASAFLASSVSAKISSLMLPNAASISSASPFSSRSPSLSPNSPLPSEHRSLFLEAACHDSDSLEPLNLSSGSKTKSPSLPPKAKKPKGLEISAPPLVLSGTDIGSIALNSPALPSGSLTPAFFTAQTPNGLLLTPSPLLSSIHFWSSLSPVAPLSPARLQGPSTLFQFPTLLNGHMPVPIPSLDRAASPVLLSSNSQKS
Method in brief: as §1

[10] = molecular target: T7, FEV (Homo sapiens, UniProt Q99581 1-238); settings: protein: recombinant; tags: N-terminal GST; dsDNA, one strand shown
T7 sequence: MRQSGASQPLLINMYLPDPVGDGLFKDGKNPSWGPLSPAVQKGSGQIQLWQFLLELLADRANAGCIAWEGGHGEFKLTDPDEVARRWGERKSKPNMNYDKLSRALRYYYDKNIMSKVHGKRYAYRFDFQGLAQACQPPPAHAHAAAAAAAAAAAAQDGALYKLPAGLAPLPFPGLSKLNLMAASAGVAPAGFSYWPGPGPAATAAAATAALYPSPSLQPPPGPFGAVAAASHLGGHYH
Method in brief: as §1

[11] = molecular target: ETV5 (Homo sapiens, UniProt P41161 1-510); settings: protein: recombinant; tags: N-terminal GST; dsDNA, one strand shown
ETV5, sequence (P41161 whole entry): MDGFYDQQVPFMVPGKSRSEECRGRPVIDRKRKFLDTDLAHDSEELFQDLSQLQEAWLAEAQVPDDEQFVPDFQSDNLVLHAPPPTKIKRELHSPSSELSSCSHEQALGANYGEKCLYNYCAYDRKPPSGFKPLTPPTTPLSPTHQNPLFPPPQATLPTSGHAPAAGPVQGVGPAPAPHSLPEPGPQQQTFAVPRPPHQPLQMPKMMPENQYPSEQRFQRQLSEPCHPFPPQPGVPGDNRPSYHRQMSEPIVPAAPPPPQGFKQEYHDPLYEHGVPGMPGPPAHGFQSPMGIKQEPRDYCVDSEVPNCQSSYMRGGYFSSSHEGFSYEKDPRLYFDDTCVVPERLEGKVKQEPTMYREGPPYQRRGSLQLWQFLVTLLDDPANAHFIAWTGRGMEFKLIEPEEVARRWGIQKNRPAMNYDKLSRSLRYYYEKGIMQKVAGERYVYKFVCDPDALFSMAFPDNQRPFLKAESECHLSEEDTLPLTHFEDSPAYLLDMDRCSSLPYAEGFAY
Method in brief: as §1

[12] = molecular target: HSF1 (Homo sapiens, UniProt Q00613 1-529); settings: protein: recombinant; tags: N-terminal GST; chain copies: 3; dsDNA, one strand shown
HSF1, sequence (Q00613 whole entry): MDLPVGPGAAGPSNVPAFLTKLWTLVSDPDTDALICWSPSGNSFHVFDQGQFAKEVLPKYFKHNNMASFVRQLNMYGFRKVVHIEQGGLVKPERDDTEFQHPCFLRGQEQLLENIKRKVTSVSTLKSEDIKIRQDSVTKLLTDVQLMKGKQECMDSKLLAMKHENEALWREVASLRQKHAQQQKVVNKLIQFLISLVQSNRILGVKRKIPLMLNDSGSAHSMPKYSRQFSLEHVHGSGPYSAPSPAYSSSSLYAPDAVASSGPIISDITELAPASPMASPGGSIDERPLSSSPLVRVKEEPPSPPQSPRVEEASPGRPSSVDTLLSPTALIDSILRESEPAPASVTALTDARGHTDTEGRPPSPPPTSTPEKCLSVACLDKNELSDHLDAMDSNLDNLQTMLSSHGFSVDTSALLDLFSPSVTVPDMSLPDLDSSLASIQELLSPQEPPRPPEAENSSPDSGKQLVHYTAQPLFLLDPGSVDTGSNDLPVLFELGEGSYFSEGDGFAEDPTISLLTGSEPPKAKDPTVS
Method in brief: as §1

[13] = molecular target: T8, SPIC (Homo sapiens, UniProt Q8N5J4 1-248); settings: protein: recombinant; tags: N-terminal GST; dsDNA, one strand shown
T8 sequence: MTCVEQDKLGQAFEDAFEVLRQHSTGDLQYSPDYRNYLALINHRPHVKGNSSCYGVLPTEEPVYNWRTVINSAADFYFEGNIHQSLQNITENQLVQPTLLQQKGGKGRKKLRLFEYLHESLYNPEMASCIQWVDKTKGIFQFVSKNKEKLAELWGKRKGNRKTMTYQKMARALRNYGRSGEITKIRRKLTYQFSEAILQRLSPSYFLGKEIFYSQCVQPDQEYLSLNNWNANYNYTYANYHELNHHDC
Method in brief: as §1

[14] = molecular target: ELF4 (Homo sapiens, UniProt Q99607 1-663); settings: protein: recombinant; tags: N-terminal GST; dsDNA, one strand shown
ELF4, sequence (Q99607 whole entry): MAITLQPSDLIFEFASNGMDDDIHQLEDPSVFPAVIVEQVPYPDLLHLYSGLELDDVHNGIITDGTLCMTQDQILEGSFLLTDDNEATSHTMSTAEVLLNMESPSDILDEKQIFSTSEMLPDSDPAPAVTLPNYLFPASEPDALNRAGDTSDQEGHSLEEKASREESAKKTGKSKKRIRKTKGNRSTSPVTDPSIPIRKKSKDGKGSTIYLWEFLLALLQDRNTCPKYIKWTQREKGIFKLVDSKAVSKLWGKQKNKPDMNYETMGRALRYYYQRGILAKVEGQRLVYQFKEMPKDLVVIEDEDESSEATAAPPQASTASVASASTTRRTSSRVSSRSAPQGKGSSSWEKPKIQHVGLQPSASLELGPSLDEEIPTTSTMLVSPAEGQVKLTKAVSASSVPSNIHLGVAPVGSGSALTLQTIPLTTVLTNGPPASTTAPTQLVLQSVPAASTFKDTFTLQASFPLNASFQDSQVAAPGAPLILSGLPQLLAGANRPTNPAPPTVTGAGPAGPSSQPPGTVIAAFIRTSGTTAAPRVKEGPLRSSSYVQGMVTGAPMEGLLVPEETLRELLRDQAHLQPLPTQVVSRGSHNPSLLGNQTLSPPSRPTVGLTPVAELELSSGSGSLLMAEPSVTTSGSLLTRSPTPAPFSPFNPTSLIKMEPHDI
Method in brief: as §1

[15] = molecular target: T9, ELK4 (Homo sapiens, UniProt P28324-2 1-405); settings: protein: recombinant; tags: N-terminal GST; dsDNA, one strand shown
T9 sequence: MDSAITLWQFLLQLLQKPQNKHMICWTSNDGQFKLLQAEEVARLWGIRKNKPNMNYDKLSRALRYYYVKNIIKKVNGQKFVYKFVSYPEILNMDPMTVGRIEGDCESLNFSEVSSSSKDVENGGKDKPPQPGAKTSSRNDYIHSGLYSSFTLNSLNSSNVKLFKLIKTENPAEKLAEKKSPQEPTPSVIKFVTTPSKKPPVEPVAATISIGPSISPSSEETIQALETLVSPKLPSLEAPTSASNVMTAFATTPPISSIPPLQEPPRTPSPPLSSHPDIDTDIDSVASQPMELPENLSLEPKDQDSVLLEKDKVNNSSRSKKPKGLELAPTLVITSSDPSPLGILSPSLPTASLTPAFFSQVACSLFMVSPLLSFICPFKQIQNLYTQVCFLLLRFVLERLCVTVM
Method in brief: as §1

[16] = molecular target: T10, ETV2 (Homo sapiens, UniProt O00321 1-342); settings: protein: recombinant; tags: N-terminal GST; dsDNA, one strand shown
T10 sequence: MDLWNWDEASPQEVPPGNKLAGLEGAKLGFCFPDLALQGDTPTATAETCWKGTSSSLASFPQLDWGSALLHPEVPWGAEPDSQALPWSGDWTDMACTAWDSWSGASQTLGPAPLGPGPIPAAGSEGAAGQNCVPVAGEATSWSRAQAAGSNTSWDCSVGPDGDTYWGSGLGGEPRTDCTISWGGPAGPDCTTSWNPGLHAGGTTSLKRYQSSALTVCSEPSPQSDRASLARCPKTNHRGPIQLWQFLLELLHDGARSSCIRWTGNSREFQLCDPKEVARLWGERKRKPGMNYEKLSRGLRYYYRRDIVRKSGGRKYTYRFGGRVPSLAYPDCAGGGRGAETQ
Method in brief: as §1

[17] = molecular target: T11, ELF3 (Homo sapiens, UniProt P78545 1-371); settings: protein: recombinant; tags: N-terminal GST; dsDNA, one strand shown
T11 sequence: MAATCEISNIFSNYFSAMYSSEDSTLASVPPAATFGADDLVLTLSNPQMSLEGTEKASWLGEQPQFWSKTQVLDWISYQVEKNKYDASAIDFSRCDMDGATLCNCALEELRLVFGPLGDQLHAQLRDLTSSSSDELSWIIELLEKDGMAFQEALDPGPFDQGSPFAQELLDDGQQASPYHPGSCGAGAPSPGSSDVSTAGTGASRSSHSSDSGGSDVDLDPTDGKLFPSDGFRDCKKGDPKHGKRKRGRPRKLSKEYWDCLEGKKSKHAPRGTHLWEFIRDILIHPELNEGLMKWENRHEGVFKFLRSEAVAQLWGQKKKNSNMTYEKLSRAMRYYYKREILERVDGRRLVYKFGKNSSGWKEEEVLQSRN
Method in brief: as §1

[18] = molecular target: CRX (Homo sapiens, UniProt O43186 1-299); settings: protein: recombinant; tags: N-terminal GST; dsDNA, one strand shown
CRX, sequence (O43186 whole entry): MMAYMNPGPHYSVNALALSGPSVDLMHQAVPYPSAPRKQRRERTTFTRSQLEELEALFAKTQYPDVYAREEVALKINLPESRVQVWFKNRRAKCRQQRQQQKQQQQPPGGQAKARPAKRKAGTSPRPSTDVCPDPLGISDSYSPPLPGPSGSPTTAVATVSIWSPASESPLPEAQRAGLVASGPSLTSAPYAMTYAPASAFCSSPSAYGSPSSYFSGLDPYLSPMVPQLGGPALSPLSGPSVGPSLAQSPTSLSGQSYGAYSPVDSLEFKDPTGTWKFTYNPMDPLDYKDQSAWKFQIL
Method in brief: as §1

[19] = molecular target: ETV1 (Homo sapiens, UniProt P50549 1-477); settings: protein: recombinant; tags: N-terminal GST; dsDNA, one strand shown
ETV1, sequence (P50549 whole entry): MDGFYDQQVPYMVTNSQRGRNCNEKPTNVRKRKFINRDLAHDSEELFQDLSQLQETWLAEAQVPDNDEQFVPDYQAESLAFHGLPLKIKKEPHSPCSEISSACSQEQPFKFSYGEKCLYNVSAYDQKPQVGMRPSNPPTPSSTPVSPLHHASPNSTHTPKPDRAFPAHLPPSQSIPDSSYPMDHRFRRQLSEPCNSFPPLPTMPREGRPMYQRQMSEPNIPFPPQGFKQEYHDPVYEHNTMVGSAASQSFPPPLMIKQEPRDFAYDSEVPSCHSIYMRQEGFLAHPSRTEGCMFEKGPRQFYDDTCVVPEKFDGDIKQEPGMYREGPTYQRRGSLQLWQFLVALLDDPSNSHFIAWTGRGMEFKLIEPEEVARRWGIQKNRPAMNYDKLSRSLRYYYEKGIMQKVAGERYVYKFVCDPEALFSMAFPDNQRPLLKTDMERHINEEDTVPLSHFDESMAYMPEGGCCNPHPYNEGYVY
Method in brief: as §1

## CGGCTT
[1]
  binding signal: 1.17 fold enrichment (6-mer frequency, TF over GST control)
[2]
  binding signal: 1.2 fold enrichment (6-mer frequency, TF over GST control)
[3]
  binding signal: 1.12 fold enrichment (6-mer frequency, TF over GST control)
[4]
  binding signal: 1.19 fold enrichment (6-mer frequency, TF over GST control)
[5]
  binding signal: 1.13 fold enrichment (6-mer frequency, TF over GST control)
[6]
  binding signal: 1.13 fold enrichment (6-mer frequency, TF over GST control)
[7]
  binding signal: 1.17 fold enrichment (6-mer frequency, TF over GST control)
[8]
  binding signal: 1.18 fold enrichment (6-mer frequency, TF over GST control)
[9]
  binding signal: 1.12 fold enrichment (6-mer frequency, TF over GST control)
[10]
  binding signal: 1.14 fold enrichment (6-mer frequency, TF over GST control)
[11]
  binding signal: 1.16 fold enrichment (6-mer frequency, TF over GST control)
[12]
  binding signal: 1.35 fold enrichment (6-mer frequency, TF over GST control)
[13]
  binding signal: 1.13 fold enrichment (6-mer frequency, TF over GST control)
[14]
  binding signal: 1.1 fold enrichment (6-mer frequency, TF over GST control)
[15]
  binding signal: 1.09 fold enrichment (6-mer frequency, TF over GST control)
[16]
  binding signal: 1.27 fold enrichment (6-mer frequency, TF over GST control)
[17]
  binding signal: 1.15 fold enrichment (6-mer frequency, TF over GST control)
[18]
  binding signal: 1.95 fold enrichment (6-mer frequency, TF over GST control)
[19]
  binding signal: 1.2 fold enrichment (6-mer frequency, TF over GST control)
